Test results published in PubChem BioAssay (NCI).
The panel holds about 83,000 compounds, 20% with a hit somewhere; the sample as a whole holds those more often.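 Single-dose data. Exposure time 48 hours. Values below 10 considered active.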 Active and inactive are the calls of the source.

These compounds were tested on T-47D breast (assay: NCI-60 one-dose screen, 48 h (100 = growth as untreated, 0 = no growth, -100 = all killed)). Conditions: 10 µM unless noted.
Description: Growth inhibition of the T-47D human tumor cell line is measured as a screen for anti-cancer activity. Cells are grown in 96 well plates and exposed to the test compound for 48 hours. Compounds are tested at a single concentration, which is 10^-5 M for most compounds. The reported endpoint is percent growth (GI% or GIPRCNT), where numbers from 0 - 100% represent growth inhibition, and numbers from -100% - 0 represent cell death. For example, a value of 40 represents 60% growth inhibition. A value of 0 means no net growth occurred over the course of the experiment. A value of -40 indicates 40% of cells at the beginning of the experiment died by the end of the experiment. A value of -100 means all cells are dead at the end of the experiment.
NCI-60 Human Tumor Cell Lines Screen was performed using the standard one-dose NCI protocol, which is described in more detail at https://dtp.cancer.gov/discovery_development/nci-60/default.htm.
Compounds with GIPRCNT values below 10 were considered active. Activity score was based on GIPRCNT using the following formula: […]
Score is 0 for GIPRCNT values of 100 or above, 50 for GIPRCNT values of 0, and 100 for GIPRCNT values of -100.

| Compound | growth |
| --- | --- |
| CCOC(=O)c1ccc(Nc2ccnc(SCC(=O)c3ccc(C#N)cc3)n2)cc1 | 9.84% (active) |
| O=C(N/N=C/c1ccc(F)cc1)c1ccccc1Nc1cccc(C(F)(F)F)c1 | 88.2% (inactive) |
| CC1(C)NCCC[C@]2(C)[C@H]3CC=C4[C@@H]5C[C@@](C)(CO)CC[C@]5(C)CC[C@@]4(C)[C@]3(C)CC[C@@H]12 | 57.7% (inactive) |
| CCN(CC)CCCC(C)Nc1c2c(nc3ccc(OC)cc13)CCCC2 (stereo not given) | 113% (inactive) |
| O=C(Nc1ccc(Cl)cc1)Nc1ccc(Cl)c(Cl)c1 | -12.2% (active) |
| COc1nccnn1 | 107% (inactive) |
| Nc1ccccc1NC(=O)c1ccc(CN2CCC/C(=C\c3cccc(Cl)c3)C2=O)cc1 | 32.4% (inactive) |
| CC(O)/C=C/C=C/C(O)CC/C=C/C(=O)NCC(C)(C)O (stereo not given) | 86.2% (inactive) |
| O=C1/C(=C/c2ccc(O)cc2)COc2ccc(-c3ccccc3)cc21 | 30.8% (inactive) |
| Clc1nc(Cl)c2ncn(CC3(Cn4cnc5c(Cl)nc(Cl)nc54)COC3)c2n1 | -61.7% (active) |
| CNC(=O)Nc1ccc(-c2nc(N3CCOCC3)nc3c2cnn3C2CCOCC2)cc1 | -15.6% (active) |
| C#CCNC(=O)[C@H](Cc1ccccc1)NC(=O)[C@]12CC[C@@H](C(=C)C)[C@@H]1[C@H]1CC[C@@H]3[C@@]4(C)Cc5c([nH]c6ccccc56)C(C)(C)[C@@H]4CC[C@@]3(C)[C@]1(C)CC2 | 75.3% (inactive) |
| O=[N+]([O-])c1cccc(-c2nc(-c3ccc(Cl)cc3Cl)cn2-c2ccccc2)c1 | 15.6% (inactive) |
| Cc1ccc2[nH]c(=O)cc(-n3nncc3COc3ccc(C=O)cc3)c2c1 | 97.5% (inactive) |
| NC(=S)N/N=C(\c1ccc(Cl)cc1)C1CC1 | 30.6% (inactive) |
| CCCCOc1ccc(/C=N/Nc2cc(C)nc3ccc(Cl)cc23)cc1 | 21.5% (inactive) |
| COc1ccc(C(=O)c2cc3c(N)c(C(=O)Nc4cccc(Cl)c4)sc3nc2C)cc1 | 43.8% (inactive) |
| CCCCCN1C=C/C(=C\C(=O)N(C)c2cccc3ccccc23)c2ccccc21 | 87.9% (inactive) |
| O=S(=O)(NCCNc1nccc(-c2c(-c3ccc(F)c(O)c3)nc3sccn23)n1)c1ccccc1 | 68.8% (inactive) |
| CC(O)(CO)c1ccccc1 (stereo not given) | 102% (inactive) |

| Compound | growth |
| --- | --- |
| CCCCCCC/C=C/[C@H]1O[C@]2(O)C(=O)C=C3C[C@@H](O[C@@H]4O[C@H](CO)[C@@H](O)C(O)[C@@H]4O)C[C@@H]3[C@H]2C=C1C (stereo not given in full) | -9.2% (active) |
| O=C(CCN1CCCC1)Nc1ccc2c(Nc3ccccc3)c3ccccc3nc2c1 | 18.6% (inactive) |
| O=C1Nc2c(ccc(Cl)c2Cl)/C1=C/c1ccccn1 | 56.9% (inactive) |
| COC(=O)C1=C(C(=O)ONCCN(C)C)C2C=CC1(C(Cc1ccccc1)Nc1ccc(F)cc1)O2 (stereo not given) | -0.816% (active) |
| CCNNC(=O)[C@@H]1[C@H](c2cc(OC)c(OC)c(OC)c2)c2cc3c(cc2[C@H](O)[C@H]1CO)OCO3 | 80.6% (inactive) |
| O=S(=O)(NCCCNc1nccc(-c2c(-c3cccc(O)c3)nc3occn23)n1)c1ccc(F)cc1 | 56.3% (inactive) |
| CC(=O)[C@@H]1CC[C@]2(C(N)=O)CC[C@]3(C)[C@H](CC[C@@H]4[C@@]5(C)CCC(=O)C(C)(C)[C@@H]5CC[C@]43C)[C@@H]12 | 80.2% (inactive) |
| CN(Cc1ccccc1)c1nc(Cl)c(C2CC(c3ccc(Cl)cc3)=Cc3[nH][nH]c(=O)c32)s1 (stereo not given) | 89.7% (inactive) |
| Cc1n[nH]c(C)c1-c1c(C)n[nH]c1C | 18.7% (inactive) |
| C=C(C)[C@@H]1CC[C@]2(C(=O)O)CC[C@]3(C)[C@H](CC[C@@H]4[C@@]5(C)C[C@@H](CC#Cc6ccc(Br)cc6)C(=O)C(C)(C)[C@@H]5CC[C@]43C)[C@@H]12 | 48.3% (inactive) |
| Cc1cn(-c2cc(C(=O)Nc3cccc(C#Cc4cccc5[nH]nc(N)c45)c3)cc(C(F)(F)F)c2)cn1 | 54.2% (inactive) |
| Cc1cccc(C)c1-c1cc(Cc2ccc(Cl)cc2)c(=O)[nH]n1 | 86.4% (inactive) |
| CS(=O)(=O)c1ccc(-c2cc3c(oc2=O)-c2ccccc2OC3O)cc1 (stereo not given) | 90.4% (inactive) |
| CC1(C)CN(c2cnc(C(=O)Nc3cc(F)cc4cccnc34)cn2)CCN1 | 44.3% (inactive) |
| COc1cccc(-c2nc3occn3c2-c2ccnc(NCCCNS(=O)(=O)c3cccc(F)c3)n2)c1 | 29.3% (inactive) |
| C=CCn1c(SCC(=O)Nc2ccc(C(=O)/C=C/c3cc(OC)c(OC)c(OC)c3)cc2)nnc1-c1cc(-c2ccc(S(C)(=O)=O)cc2)nc2ccccc12 | 85.6% (inactive) |
| N#CC1=C(N)Oc2c(ccc3ccccc23)C1c1ccc([N+](=O)[O-])cc1 (stereo not given) | 74.6% (inactive) |
| O=C1Nc2ccccc2/C1=N/c1nc(-c2ccc(Cl)cc2)cs1 | 43.4% (inactive) |
| Cc1[nH]n(-c2cccc(Cl)c2)c(=O)c1/C=C1\C=Nc2ccc(Br)cc21 | -47.4% (active) |
| C=C1C(=O)O[C@H]2[C@H]1CC/C(COC(=O)CCCCCC(=O)OC/C1=C/CC[C@@]3(C)O[C@H]3[C@H]3OC(=O)C(=C)[C@@H]3CC1)=C\CC[C@@]1(C)O[C@@H]21 | 1.26% (active) |
